From PubChem BioAssay
PfHsp90 yeast 2 – inhibits growth of yeast expressing Plasmodium falciparum Hsp90; S. cerevisiae expressing PfHsp90, BacTiter-Glo ATP, 48 h; yeast lacking PDR1 and PDR3 efflux regulators; inhibition, % at 9.4 µM; actives 0.32% (n = 310,000); AID 504621;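 active = every replicate shows inhibition above about 80%, whatever the replicate mean, limit read from the data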;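 note: 0% = DMSO neutral controls and 100% = 20 µM radicicol positive controls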
tim10-1 inh – growth inhibitors of tim10-1 mutant yeast | AID 463190 | inhibition, % at 20 µM | S. cerevisiae tim10-1 ts strain growth, BacTiter-Glo, 24 h | actives 2.2% (n = 330,000);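 active = inhibition of at least 40%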;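 note: mutant grown at 25 °C; 0% = DMSO wells with yeast and 100% = wells holding no yeast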
SKKanGAS inh – blocks kanamycin growth of S. pyogenes SKKanGAS strain | BacTiter-Glo, 6 h | inhibition, % at 7.5 µM | actives 1.3% (n = 300,000);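 active = mean replicate score, as percent of positive control median, at least 50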;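 note: strain carries kanamycin resistance gene driven by streptokinase promoter and grows in 40 µg/ml kanamycin; loss of luminescence reflects streptokinase promoter inhibition or plain growth inhibition; 0% = median of DMSO wells and 100% = positive control at its reference dose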
tim23-1 inh – growth inhibitors of tim23-1 mutant yeast; inhibition, % at 20 µM; S. cerevisiae tim23-1 growth, BacTiter-Glo luminescence, 24 h; actives 1.3% (n = 330,000); AID 463212;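 active = growth inhibition of the mutant yeast at or above 50%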;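 note: temperature-sensitive mutant grown at 25 °C; plate controls were DMSO-treated mutant yeast for no effect and medium wells lacking yeast for full effect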
EBI2 antag – antagonists of human EBI2 receptor; actives 0.81% (n = 360,000); EBI2 beta-arrestin recruitment, luminescence, 7a,25-OHC stimulated; AID 651636; inhibition, % at 5 µM; in the data active = inhibition above about 38%;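 note: enzyme fragment complementation signal reports receptor beta-arrestin coupling in cells; 0% = agonist plus DMSO wells and 100% = wells without agonist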
Target sequence (P32249 whole entry, looked up, the tested form may be a part): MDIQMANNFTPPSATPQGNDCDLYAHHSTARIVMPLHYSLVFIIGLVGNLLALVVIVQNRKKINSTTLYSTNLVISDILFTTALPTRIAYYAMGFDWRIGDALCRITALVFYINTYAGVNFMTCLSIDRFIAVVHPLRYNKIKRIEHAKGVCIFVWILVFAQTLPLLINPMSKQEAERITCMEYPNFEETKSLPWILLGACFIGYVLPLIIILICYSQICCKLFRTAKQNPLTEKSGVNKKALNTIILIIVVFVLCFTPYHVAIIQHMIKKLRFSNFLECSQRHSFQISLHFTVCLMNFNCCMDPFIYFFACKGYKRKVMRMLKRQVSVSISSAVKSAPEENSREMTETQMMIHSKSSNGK
TIM10 inh – TIM10 yeast growth inhibition | inhibition, % at 10 µM | AID 463195 | actives 1.4% (n = 330,000) | S. cerevisiae TIM10 strain growth, BacTiter-Glo luminescence, 24 h;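 active = inhibition of 40% or more at the single tested concentration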;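 note: wild-type TIM10 isogenic control strain grown at permissive 25 °C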
tim10-1 confirm – tim10-1 yeast growth inhibition, confirmed. actives 56% (n = 7,400). S. cerevisiae tim10-1 ts strain growth, BacTiter-Glo, 24 h. inhibition, % at 20 µM. shares compounds with tim10-1 inh;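 active = inhibition of yeast growth at or above a set limit in either of two repeat tests at 20 µM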;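 note: tim10-1 mutant grown at permissive 25 °C to find synthetic lethal compounds; 0% = DMSO yeast wells and 100% = medium wells without yeast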
Numbers without * were called inactive; / = no result shown. Sampled rows, rich in hits. Any-hit rate of the full collection: about 4.7%.

SMILES	PfHsp90 yeast 2	tim10-1 inh	SKKanGAS inh	tim23-1 inh	EBI2 antag	TIM10 inh	tim10-1 confirm
CCOC(=O)N1CCN(C(=O)COc2ccccc2Cl)CC1	/	14	5	-1	8	2	/
O=S(=O)(Nc1cccc2cccnc12)c1ccc(S(=O)(=O)N2CCCC2)cc1	-59	50*	-20	43	12	39	39*
Cc1cccc(-n2c(-c3csc(C)c3)n[nH]c2=S)c1	5	41*	-1	19	-14	7	14
CCOC(=O)CCc1c(C)n(CC)c2cc(-c3ccccc3OC)nn2c1=O	22	42*	3	21	-2	32	25
O=C(Nc1ccc(CN2CCOCC2)cc1)c1ccc(-c2cc(Cl)ccc2Cl)o1	8	44*	10	11	26	14	29
CC(=O)Nc1cccc(/C(C)=N/Nc2ccc(S(=O)(=O)Nc3ccccc3C(=O)O)cc2[N+](=O)[O-])c1	/	/	/	/	0	/	/
O=C(CSc1ccc([N+](=O)[O-])cc1)Nc1ccccc1N1CCOCC1	-22	3	/	14	12	7	/
Cc1ccc(NC(=O)CCC(=O)N/N=C/c2ccccc2O)cc1	2	-11	7	3	14	2	/
N#Cc1cn(N2CCCCC2)c(=O)[nH]c1=O	-5	-2	-1	-6	-4	12	/
COc1cc(/C=C2\SC(=S)N(CCC(=O)Nc3ccccc3)C2=O)cc(OC)c1OC	-23	17	15	28	19	12	/
CCOC(=O)c1cc2cc([N+](=O)[O-])ccc2oc1=O	-10	-4	-9	2	-2	2	/
COc1cc(/C=C/C(=O)OCC(=O)NCCc2ccc(F)cc2)ccc1OC(F)F	/	-4	/	-3	10	-9	/
COc1ccc(-c2cc(-c3ccccc3)nc3ncnn23)cc1	-9	37	-6	44	5	20	/
COc1ccccc1-c1cc2ccccc2[nH]1	-19	51*	6	29	5	18	33*
CCCC(=O)N1CCCC1(C)C(=O)Nc1cccc(OC(C)C)c1 (centres undefined)	/	/	/	/	-22	/	/
COc1ccccc1C1=Nn2c(nnc2C2CCCCC2)SC1	4	44*	/	16	-1	-3	19
CCOC(=O)[C@]12CCC=C1N(Cc1ccco1)C(=O)[C@H](CC(=O)N1CCC(c3ccccc3)CC1)C2	/	/	/	/	1	/	/
O=C1/C(=C/c2cccnc2)SC(=S)N1N1CCOCC1	-14	52*	2	47	-9	29	40*
Clc1ccc2c(c1)-c1nnc(Br)n1-c1ccccc1S2	6	48*	19	46	5	-3	14
O=S(=O)(Nc1cc(Sc2ncn[nH]2)c(O)c2ccccc12)c1ccccc1	0	50*	/	48	10	30	27
Cc1ccc(C)c(OCC(=O)Nc2ccc(S(=O)(=O)Nc3onc(C)c3C)cc2)c1	-14	10	11	9	-3	0	/
CCOC(=O)C1=NNC(C(=O)c2ccc(C)cc2)C1c1ccc(OC)cc1 (centres undefined)	-87	41*	-1	7	6	11	13
Cc1ccc(NC(=O)c2ccc(Cl)c(N3C(=O)C=CC3=O)c2)cc1	124*	68*	-1	13	-9	27	79*
O=C(Oc1ccc2c(=O)c(Oc3ccc4ccccc4c3)coc2c1)c1cccnc1	-8	11	9	17	-5	20	/
Cc1cccc2c(N=O)c(O)n(CCc3ccccc3)c12	-3	41*	-2	38	-7	20	7
SMILES	PfHsp90 yeast 2	tim10-1 inh	SKKanGAS inh	tim23-1 inh	EBI2 antag	TIM10 inh	tim10-1 confirm
C1=CCN(Cc2ccccc2)C1	6	-3	-1	-13	6	3	/
O=C(c1cccc(OC2CCN(Cc3ccc(F)cc3)CC2)c1)N1CCCC1	3	-15	2	-2	-9	-11	/
O=C(c1cc2ccccc2oc1=O)N(Cc1cccs1)Cc1cccs1	35	42*	5	26	4	15	14
Cc1nn(Cc2ccc(Cl)c(Cl)c2)c(C)c1NC(=O)c1sc2ccccc2c1Cl	-30	41*	25	28	11	37	41*
Cc1c(C(=O)Nc2ccc3c(c2)OCCO3)sc2ncnc(N3CCCCC3C)c12 (centres undefined)	-42	46*	-17	46	13	5	20
Cc1ccc([C@@H]2CC(=O)[C@@H]3CN(S(=O)(=O)c4ccc(C)cc4)[C@H](c4ccccc4)C[C@@H]3N2S(=O)(=O)c2ccc(Cl)cc2)cc1	/	/	/	/	9	/	/
O=C(Nc1cccc(C(=O)N2CCN(c3ccccc3)CC2)c1)c1ccco1	8	26	4	27	-9	11	/
CCOC(=O)[C@H]1[C@H]2COc3ccc(C)cc3[C@@H]2N2C(=O)c3cc(Cl)ccc3NC(=O)[C@@]12C	-26	40*	/	34	-11	23	17
C[C@@]12CCC=C[C@H]1[C@H](c1ccc3ccccc3c1)N(Cc1ccccc1)C2=O	26	52*	69*	12	24	13	53*
Cc1ccsc1/C=N/NC(=O)c1ccc(Cn2cc(Br)cn2)o1	-13	-12	-9	-9	-11	-11	/
COc1ccc(C(CNC(=O)c2cccc(S(=O)(=O)NCc3ccccc3)c2)N2CCOCC2)cc1 (centres undefined)	14	-4	-11	7	10	-2	/
CN1CCN(Cc2cn[nH]c2-c2ccc(F)cc2F)[C@@H](c2ccccc2)C1	-8	-10	3	3	11	7	/
O=C(c1ccc(N2CCCCC2)c([N+](=O)[O-])c1)N(c1ccccn1)c1ccccn1	2	32	1	16	-4	3	/
Cc1nc(N2CCC(C)CC2)c2c(C)c(C(=O)Nc3cccc(C(F)(F)F)c3)sc2n1	41	34	21	16	19	27	/
Cc1cc(/C=N\NC(=O)CC(=O)NC2CCCCC2)c(C)n1-c1ccc(Cl)c(Cl)c1	15	46*	12	0	5	-9	-20
O=C(Nc1cccc(NC(=O)c2ccc(Br)o2)c1)c1ccccc1	12	9	0	39	4	8	/
CC(CC(=O)Nc1ncc([N+](=O)[O-])s1)c1ccccc1 (centres undefined)	/	43*	/	40	5	30	52*
CC(=O)Nc1ccc(S(=O)(=O)N2CCCC2)cc1	10	-9	-1	-10	-4	-3	/
O=C(Cn1nc(C(F)(F)F)c2c1CCC2)NCc1ccc(Cl)cc1	17	41*	6	-9	2	14	30
